# Measured values taken from the supplement of paper PMC6555819.
# Columns and labels:
# Assay in all cases: PBM binding z-score (relative to random genomic background probes); higher = stronger binding; sequences stand for … in GC…GCGATTGACAGCGTAGAATGAAGG
# [1] = tested on: FXR:RXRa (NR concentration 270 nM, RXRa partner concentration 90 nM)
# Summary of the method: (§1)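 Ligand-free nuclear receptor dimers were bound for 1 h to custom Agilent 4×180K protein-binding microarrays. Detection used antibodies against each partner (one per run). Binding z-scores rest on regression-normalized fluorescence, with random background probes as the reference.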
# [2] = tested on: LXRa:RXRa (NR concentration 270 nM, RXRa partner concentration 90 nM)
# Summary of the method: as §1
# [3] = tested on: LXRa homodimer (NR concentration 270 nM)
# Summary of the method: as §1
# [4] = tested on: LXRb:RXRa (NR concentration 270 nM, RXRa partner concentration 90 nM)
# Summary of the method: as §1
# [5] = tested on: LXRb homodimer (NR concentration 270 nM)
# Summary of the method: as §1
# [6] = tested on: PPARa:RXRa (NR concentration 270 nM, RXRa partner concentration 90 nM)
# Summary of the method: as §1
# [7] = tested on: PPARg:RXRa (NR concentration 180 nM, RXRa partner concentration 90 nM)
# Summary of the method: as §1
# [8] = tested on: PPARg:RXRa 270nM:90nM, anti-RXR (NR concentration 270 nM, RXRa partner concentration 90 nM)
# Summary of the method: as §1
# [9] = tested on: PPARg:RXRa 30nM:10nM, anti-RXR (NR concentration 30 nM, RXRa partner concentration 10 nM)
# Summary of the method: as §1
# [10] = tested on: PPARg:RXRa 90nM:30nM, anti-RXR (NR concentration 90 nM, RXRa partner concentration 30 nM)
# Summary of the method: as §1
# [11] = tested on: PPARg:RXRa DBDmut IVT, anti-RXR (DBD mutation: RXRa K156A/R161A, NR concentration 270 nM, RXRa partner concentration 90 nM)
# Summary of the method: as §1
# [12] = tested on: PPARg:RXRa IVT, anti-PPARg (NR concentration 270 nM, RXRa partner concentration 90 nM)
# Summary of the method: as §1
# [13] = tested on: PPARg DBDmut:RXRa IVT, anti-PPARg (DBD mutation: PPARg1 K132A/R137A, NR concentration 270 nM, RXRa partner concentration 90 nM)
# Summary of the method: as §1
# [14] = tested on: PPARg DBDmut IVT, anti-PPARg (DBD mutation: PPARg1 K132A/R137A, NR concentration 270 nM)
# Summary of the method: as §1
# [15] = tested on: PPARg homodimer (NR concentration 180 nM)
# Summary of the method: as §1
# [16] = tested on: PXR:RXRa (NR concentration 270 nM, RXRa partner concentration 90 nM)
# Summary of the method: as §1
# [17] = tested on: PXR homodimer (NR concentration 270 nM)
# Summary of the method: as §1
# [18] = tested on: RARa:RXR (NR concentration 270 nM, RXRa partner concentration 90 nM)
# Summary of the method: as §1
# [19] = tested on: RARa homodimer (NR concentration 270 nM)
# Summary of the method: as §1
# [20] = tested on: RARb:RXRa (NR concentration 270 nM, RXRa partner concentration 90 nM)
# Summary of the method: as §1
Sequence,PBM binding z-score [1],PBM binding z-score [2],PBM binding z-score [3],PBM binding z-score [4],PBM binding z-score [5],PBM binding z-score [6],PBM binding z-score [7],PBM binding z-score [8],PBM binding z-score [9],PBM binding z-score [10],PBM binding z-score [11],PBM binding z-score [12],PBM binding z-score [13],PBM binding z-score [14],PBM binding z-score [15],PBM binding z-score [16],PBM binding z-score [17],PBM binding z-score [18],PBM binding z-score [19],PBM binding z-score [20]
AGTCAAAGTTCATCTAGGTATCGTAAGATATGCT,6.52,5.79,5.29,3.63,2.09,4.52,6.38,5.82,3.16,5.19,0.0537,2.59,0.906,0.493,2.49,5.11,5.44,3.62,1.32,4.95
ATCGAAAGGTCGAGGAGGTGAGTATACACCGTTT,4.46,3.42,-0.194,2.55,0.629,4.26,2.8,3.19,0.595,2.06,0.255,1.9,1.49,0.557,1.47,2.86,0.184,3.41,0.666,3.94
CCTACTGGGCCATACAGAGGTCATTGATCATATG,2.83,4.1,5.31,3.73,0.274,3.89,2.98,3.58,1.03,2.85,4.36,4.21,1.03,0.445,4.53,5.28,2.92,5.24,1.8,3.12
TCTCGGAGGACACGAAGGTCAGCGCTTTCCAGAG,1.84,1.77,0.379,1.68,-0.754,2.31,0.453,2.02,2.12,1.93,1.48,1.41,-0.389,-0.884,2.23,2.49,0.985,3.06,0.313,3.95
CAAACTAGGTCACAGAGGTTAAAGTCCGTGCGTA,5.89,5.17,3.01,4.28,0.562,6.05,9.43,7.64,5.91,7.56,8.23,9.05,7.06,4.73,2.92,4.74,3.84,4.65,1.69,4.62
TAGCCTAGGTCATTTGGCCAGTATAGTACGCATC,4.44,3.74,1.16,2.71,1.07,3.48,2.06,2.03,0.424,1.5,1.38,2.47,0.221,0.0367,0.566,1.61,-0.0591,2.08,-0.227,3.67
GCTGCTAGGTTAACTGATGGTCAGCTAAAGCTCG,-0.137,1.44,-0.782,0.138,-0.9,0.846,-0.15,0.209,-0.499,-0.243,2.43,1.36,-1.35,-0.847,-0.127,0.00634,-0.91,0.512,-1.49,1.54
